Pf growth 48h = inhibits P. falciparum growth in the first generation, 48 h. P. falciparum luciferase growth in erythrocytes, 48 h. Potency, µM (titrated, usually from 28.7 µM), for inactives: at the top dose activity change, negative = inhibition, most hits filed as inhibitors. 5.9% of 310,000 active. AID 504832; note: potency is the fitted concentration of half-maximal effect; % is set by controls: 0 for no effect and ±100 for the full control effect
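Cell-based growth assay: transgenic P. falciparum expressing firefly luciferase, cultured in red cells within RPMI 1640 containing 0.5% w/v Albumax, 24 mM bicarbonate and gentamycin. A drop in luciferase activity indicates inhibition.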
Shiga toxin inh = Shiga toxin inhibition; Vero cells, Shiga toxin protein synthesis inhibition reporter; inhibition, % at 38.7 µM; 9.2% of 290,000 active; AID 2315; in the data active = inhibition mostly above about 28%, no sharp cut-off; inactive = mostly below about 43%; note: 0% is about no effect
CHX counter = affects cycloheximide protein synthesis inhibition readout, counter-screen. cell reporter, cycloheximide protein synthesis inhibition counterscreen. max response, %. 12% of 300,000 active; in the data active = max response mostly above about 13%, no sharp cut-off; inactive = mostly below about 14%; note: read at 38.3 µM for the half of the compounds with a filed dose; 0% is about no effect
Pf growth 96h = P. falciparum growth inhibition at 96 hour, primary screen for plastid delayed-death inhibitors; P. falciparum luciferase reporter growth, 96 h; 6.9% of 320,000 active; Potency, µM (titrated, usually from 28.7 µM), for the others: top-dose activity change, negative = inhibition, usual class: inhibitors; AID 504834; note: potency is the fitted concentration of half-maximal effect; % is set by controls: 0 for no effect and ±100 for the full control effect
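Readout is luminescence from an integrated firefly luciferase in P. falciparum. Red cells, 2% hematocrit and 0.05% parasitemia final, were cultured with compound through two parasite generations (96 hours) at 37 C, 5% CO2.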
Numbers without * were called inactive; i = inactive; ? = inconclusive; · = not tested or not shown; [ ] = another dose, or the depositor's remark. Shown are actives, neighbours in structure and some others; about 21% of the full set was active somewhere. Unless noted, calls come from the whole dose curve; as a rule, active = well fitted inhibition curve with a large enough effect; inconclusive = small, poorly fitted or top-dose-only effect, or another doubt; inactive = no such curve, though single readings can be large or run the other way.

SMILES	Pf growth 48h	Shiga toxin inh	CHX counter	Pf growth 96h
COc1ccccc1-n1c(O)c(/C=N/N2CCCCC2)c(=O)n(-c2ccccc2OC)c1=S	-8.1%	33.2*	14.2	17.8%
Cc1ccc(C(=O)CSc2nnc(-c3ccccc3N)n2C)cc1	-2.4%	94.4*	64.9*	15.7%
COc1ccc(NC(=O)C/C(C)=N/NC(=O)c2ccco2)c([N+](=O)[O-])c1	5.1%	92.5*	19.1*	?
COc1ccc(C2=NN(c3ccccc3)C(c3ccc(OC)c(OC)c3)C2)cc1 (stereo unspecified)	-17.1%	45.9*	20.1*	?
O=C(CNc1ccccc1)N/N=C/c1cn(-c2ccccc2)nc1-c1ccccc1	11.7µM*	54.3	9.7*	?
CN(C)c1nc(N/N=C/c2ccccc2O)nc(Nc2ccc(F)cc2)n1	3.7µM*	15.4	8.1	2.0%
Cc1ccc(CSc2nnc(-c3cccs3)n2C)cc1	11.7µM*	30.8	18.0	16.2%
Cc1ccc(/C=C/C(=O)c2c(C)nc3ccccn23)cc1	169.9%	69.7*	39.5*	-42.8%
C=C(c1ccccc1Cl)[n+]1ccccc1	2.94µM*	·	-0.3	1.65µM*
COc1ccc(/C=C2\SC(=S)N(CCCC(=O)Nc3ccc(O)cc3)C2=O)cc1	?	51.1*	35.2*	?
CCn1c(=O)c2c(nc(SCC(=O)N3CCC(C)CC3)n2C)n(C)c1=O	-2.2%	2.0	-3.4	4.3%
Cc1cc(/C=N/Nc2ccc([N+](=O)[O-])cn2)c(C)n1-c1ccccc1	?	77.5*	27.1*	·
O=S(=O)(/N=C(/c1ccccc1)N1CCOCC1)c1ccc(F)cc1	10.2%	-7.5	2.6	?
Clc1ccccc1Cl	-3.0%	·	·	16.1%
C=C1C=CS(=O)(=O)N(Cc2ccccc2)C1	·	-14.2	-10.3	·
COc1ccc(NC(=O)CN2CCC(NC(=O)c3ccco3)CC2)c([N+](=O)[O-])c1	?	-4.7	-3.4	-16.9%
COc1ccc(CCNC(=O)CSc2nnc(-c3cccc(C)c3)o2)cc1OC	?	-6.6	1.2	·
COc1cc(/C=N/Nc2nc(C)cc(C)n2)ccc1OC(=O)c1ccco1	1.6%	-6.7	8.0	?
O=C1NC2(CCCCC2)C(=O)N1Cc1cccc(C(F)(F)F)c1	4.6%	-5.8	1.4	?
O=C(COc1ccccc1Cl)Nc1nnc(S(=O)(=O)N2CCCC2)s1	16.4%	-5.2	-3.6	21.3%
CCCn1cc2c3c(cccc31)C1CC(C)CN(C)C1C2 (stereo unspecified)	?	17.6	6.7	11.7µM*
Cc1cc2ccccn2c1C(=O)Nc1ccccc1	71.3%	68.1	22.9*	206.1%
COc1ccc2[nH]c(C(=O)NCc3ccccc3)cc2c1	-25.7%	33.7	8.1	-21.1%
COc1ccc(S(=O)(=O)N2CCN(c3nc4ccccc4nc3-n3nc(C)cc3C)CC2)cc1	?	-3.6	-3.0	9.28µM*
Cc1cccc(CCNC(=O)C2CCCN(c3ncnc4c3nc3n4CCCCC3)C2)c1 (stereo unspecified)	?	10.3	-3.4	11.7µM*
SMILES	Pf growth 48h	Shiga toxin inh	CHX counter	Pf growth 96h
CSc1nnc(NC(=O)c2ccc(S(=O)(=O)N(C)C)cc2)s1	469.4%	28.4*	25.3*	234.9%
Cc1ccc(NC(=O)c2cc(=O)[nH]c3ccccc23)cc1C	34.1%	-4.2	-1.8	?
CC(=O)Nc1nc2ccccc2n1Cc1ccccc1	?	-14.2	-3.6	11.7µM*
C/C=C(/C)C(=O)O[C@@H]1c2c(ccc3ccc(=O)oc23)OC(C)(C)[C@@H]1OC(=O)/C(C)=C\C	6.57µM*	-9.5	-2.2	6.57µM*
Cc1cc(C)cc(OCCNC(=O)c2cc(S(=O)(=O)N3CCOCC3)ccc2F)c1	?	-7.3	-1.8	-20.9%
Clc1cnc(Nc2cccnc2)c(Cl)c1	7.7%	-3.0	-4.8	0.1%
CCOC(=O)N1CCN(C(=O)CCCn2nnnc2CN2CCC(C)CC2)CC1	-26.8%	9.8	-1.3	46.5%
N#C/C(=C\c1ccc(-c2ccccc2C(=O)O)o1)c1nc2ccccc2[nH]1	·	-3.7	12.1	?
COc1cc(CNc2ccc3[nH]c(=O)[nH]c3c2)cc(Br)c1OCc1ccc(F)cc1	-9.9%	-8.3	-0.4	6.4%
C=CCNC(=O)c1onc(CSc2ccc(F)cc2)c1C(=O)NCCOC	8.3%	-3.7	-1.6	57.9%
Cc1c(C(=O)Nc2ccc(Cl)cc2)c2ccccn2c1C(=O)c1ccc(F)cc1	·	-7.6	-4.8	?
Cc1ccc2[nH]c(C(=O)NCCN3CCCC3)cc2c1	?	-4.3	-2.0	11.7µM*
Cc1cccc(NC2CCCCC2NS(=O)(=O)c2ccccc2)c1 (stereo unspecified)	?	7.0	5.1	?
C/C=C/Cn1cccc(C(=O)Nc2ccc(OC)cc2)c1=O	i	44.4	21.8	104.9%
CSc1ccc(CNC(=O)Cn2nc(C)c3c(C)n(-c4ccc(C)cc4)nc3c2=O)cc1	32.2%	8.1	0.8	2.62µM*
Cc1cc(N2CCC(C)CC2)nc(NCc2ccccc2)n1	10.4µM*	9.5	-4.6	7.38µM*
CCCOc1ccc(N2C(=O)CC(N(CCOC34CC5CC(CC(C5)C3)C4)C(C)=O)C2=O)cc1 (stereo unspecified)	44.4%	-6.4	-6.3	5.22µM*
Cc1cccc(-n2c(CNC(=O)c3ccc(S(=O)(=O)N(C)C)cc3)nnc2SCC(=O)Nc2ccc(F)cc2)c1	11.7µM*	-10.2	0.8	?
CCOc1cc(-c2nc3ccccn3c2NCC2CCCO2)ccc1O (stereo unspecified)	-9.2%	12.8	-1.5	11.7µM*
CCOCc1cnc(C)nc1NCC(=O)c1c(C)n(C)c2ccc(OC)cc12	7.38µM*	5.0	-1.8	-6.2%
Cc1ccc(C(=O)N2CCN(c3ccc(NC(=O)c4cc(C)cc(C)c4)cc3)CC2)cc1	?	-6.6	-2.0	?
CC(C)CN(C(=O)C1COc2ccccc2O1)c1c(N)n(CC(C)C)c(=O)[nH]c1=O (stereo unspecified)	-10.8%	·	·	-23.2%
COc1ccc(OC)c(S(=O)(=O)n2ccnc2C(C)C)c1	5.8%	·	-2.9	-0.2%
Cc1ccnc(Nc2nc(-c3ccc(O)cc3)cs2)c1	58.1%	119.8*	34.6*	-5.8%
Cc1cccnc1NC(=O)CN1C(=O)NC(C)(c2ccc3ccccc3c2)C1=O (stereo unspecified)	?	·	·	-21.1%
O=C(Cn1ncc2c(=O)oc3ccccc3c21)NC1CC1	9.6%	2.7	-3.4	?
O=C(CSc1nc(-c2cccs2)cc(C(F)(F)F)n1)Nc1cc(OCC(F)(F)C(F)F)cc([N+](=O)[O-])c1	?	-10.5	-4.0	?
COc1cnn(-c2ccc(C)cc2)c(=O)c1SCc1ccccc1	54.6%	84.4*	38.5*	15.9%
CCOC(=O)c1c(NC(=O)COC(=O)Cn2cnc3c2c(=O)n(C)c(=O)n3C)sc(C)c1CC	2.1%	·	·	62.2%
